# Assay results as given in PubChem BioAssay AID588856 (National Center for Advancing Translational Sciences (NCATS), 2011).
# Where “and” joins values, the source holds several entries; their conditions need not be identical. Identical values can stand only once. The whole screen tested about 410,000 compounds, of which about 3,100 (0.76%) were called active. Calls follow the shape of the dose curve; as a rule, active = well fitted cell-killing curve with a large enough effect; inactive = no such curve, though single readings can be large or run the other way. The entries come from a sample that favours actives as a whole. A call without a number means that no potency is given here. More than one record can exist for a structure, and the calls need not agree.
# Test: qHTS for Inhibitors of TGF-b: Cytotox Counterscreen
# Conditions: HepG2 CAGA-GFP viability, ATP luminescence, 18 h; series mostly up to 46.1 µM
# Description: TGF-b is a main component in the TGF-b signaling pathway which plays diverse roles in cellular and development pathways. TGF-b is mediated by transcription factors called "Smads". Although the Smad-dependent pathway is the primary canonical TGF-b signaling mode, TGF-b1 can also activate alternative signaling pathways, including those involving MAPK (ERK, JNK and p38). This interaction may mediate or enhance Smad-dependent responses, or can exert Smad-independent effects. The complexity of this signaling cascade allows the TGF-b superfamily to perform unique, overlapping or redundant functions. We believe that targeting the TGF-beta pathway at the Smad-transcription factor level may eliminate the consequences of disrupting the entire pathway and offer specificity without affecting other signaling pathways. Smad3 is the primary transducer of TGF-b's signals and Smad3 regulates many functions attributed to TGF-b signaling. We hypothesize that Smad3 inhibitors will selectively eliminate Smad3-specific TGF-beta signals without undesired off-target effects. We aim to identify Smad3-small molecule antagonists using a quantitative high throughput screening (qHTS) approach.
# A high-throughput assay was developed to screen the NIH Molecular Libraries Small Molecule Repository (MLSMR). This is a cell based assay, where TGF-b is tagged with GFP. This is a counterscreen that evaluates the cytotoxicity of the compounds that were screened in the primary cell-based screen (AID 588855).
# MH087449NIH Chemical Genomics Center [NCGC]
# NIH Molecular Libraries Probe Centers Network [MLPCN]
# Assay Submitter (PI): Sushil Rane, National Institute of […]
# Suspensions of trypsinized HEPG2 CAGA-GFP cells were dispensed into white, tissue culture-treated, solid 1536-well plates at 5uL/well (1000 cells/well final concentration) in DMEM medium supplemented with 1% FBS. Plates were incubated at 37 degrees C for 2 hours, after which 23 nL of compounds or DMSO were delivered to each well using a pin tool. One uL of recombinant TGF-beta in DMEM (1% FBS) was then dispensed (500 pg/mL final concentration), and plates were incubated at 37 degrees C for 18 hours. Two uL of CellTiter Glo (Promega), a luminescence-based viability reagent, was dispensed, followed by a 10 minute room temperature incubation. The plates were then measured on a PerkinElmer ViewLux plate reader for luminescence (clear filter) using a 5 second exposure. The %Activity was determined from the corrected luminescence values. Wells containing media only (no cells) were used to normalize %Activity of identified toxic compounds; media-only wells corresponded to 100%Activity (complete cell-killing), while DMSO-dosed cell controls were used to normalize 0%Activity (no toxicity).
# Concentration-response curves were fitted to the signals arising from the resulting luminescence. The concentration-effect curves were then classified based on curve quality (r2), response magnitude and degree of measured activity, and compounds were subsequently categorized based on their curve class.
# Potency is read from the fitted curve at half-maximal effect.
row,SMILES,Potency
1,COc1ccc(CCNC(=O)c2ccc(-n3c(C)cc4c3CCCC4)cc2)cc1OC,inactive
2,Cc1ccc(CNC(=O)CCc2c(C)nn(-c3ccc(N4CCCC4)nn3)c2C)cc1,inactive
3,COC(=O)c1cc(S(=O)(=O)N2CCN(c3cc(Cl)ccc3C)CC2)c[nH]1,inactive
4,CCC1CCCCN1CCCNC(=O)c1cc2c(Cl)nc3ccccc3c2s1 (configuration not stated),inactive and 12.6 µM (active)
5,CCc1nnc(NC(=O)CCN(c2ccc(C)cc2)S(=O)(=O)c2ccccc2)s1,inactive
6,Cc1ccc(/C=N/NC(=O)COc2ccccc2-c2ccccc2)cc1,10 µM (active)
7,COc1cc(OC)c(C2C=C(C(=O)O)Nc3ncnn32)cc1OC (configuration not stated),inactive
8,Cc1c(CCO)sc[n+]1CC(=O)c1ccc2ccccc2c1,inactive
9,O=C(Cn1c(=O)nc(-c2ccccc2)c2cc(Cl)ccc21)NCc1ccc(Cl)cc1,inactive
10,COc1ccc(-c2nc(CN3CCC(C(=O)NCc4ccccc4)CC3)c(C)o2)cc1OC,inactive
11,CCOC(=O)C1CCCN(C(=O)c2ccc3c(c2)sc2nc(-c4ccc(CC)cc4)cn23)C1 (configuration not stated),inactive
12,CN(C)c1ccc(/C=C/c2sc3ccccc3[n+]2CCCCBr)cc1,inactive
13,CCC(C)Cn1c(O)cc2nn(-c3nc4ccccc4s3)c(=O)c-2c1C (configuration not stated),inactive
14,O=C(NCc1ccccc1)C1CCN(S(=O)(=O)c2ccc3[nH]c(=O)ccc3c2)CC1,inactive
15,Cc1cccc2sc(N(CCCN(C)C)C(=O)CCS(=O)(=O)c3ccccc3)nc12,7.08 µM (active)
16,CCOc1ccc(OCC)c(NC(=O)c2cc(C)nc3c2c(C)nn3-c2cccc(Cl)c2C)c1,inactive
17,Cc1cccc(-n2ncc(C(=O)N3CCC(C)CC3)c2C2CCN(C(=O)OC(C)(C)C)CC2)c1,inactive
18,CCOc1ccc(N(CC)C(=O)C2CCN(S(=O)(=O)c3cccc4nonc34)CC2)cc1,inactive
19,NCCCNC(=S)NCCCN(Cc1ccc(Cl)cc1)c1ccc(Br)cn1,inactive and 17.8 µM (active)
20,Cc1ccc(F)cc1NC(=O)CCSc1nc(-c2ccco2)cc(C(F)(F)F)n1,inactive
21,COc1cccc(CNn2cn[nH]c2=S)c1OCc1ccccc1,inactive
22,CCOC(=O)c1c(SCC(=O)Nc2cccc(C)c2C)nc(=O)[nH]c1C,inactive
23,Cc1cc[n+](C2CCCCC2)cc1,inactive
24,O=C(Nc1nc2ccc(F)cc2s1)c1nc(SCc2ccccc2F)ncc1Cl,inactive
25,CSc1ncc(Cl)c(C(=O)Nc2ccc(S(=O)(=O)N3CCCC(C)C3)cc2)n1 (configuration not stated),inactive

row,SMILES,Potency
1,CCS(=O)(=O)c1nc(S(=O)(=O)c2ccc(C)cc2)c(NCc2ccc(Cl)cc2)s1,inactive
2,CC(=O)c1ccc[n+](C(C)CCC(C)[n+]2cccc(C(C)=O)c2)c1 (configuration not stated),inactive
3,CCn1c(C)c(C)c2cc(C(=O)N3CCN(c4cccc(C)c4C)CC3)ccc21,inactive and 17.8 µM (active)
4,CC(C)c1ccc(OCC(=O)N(Cc2ccc(N(C)C)cc2)C2CCS(=O)(=O)C2)cc1 (configuration not stated),inactive
5,CCOC(=O)c1c(C)oc2nc(C)nc(N(CC(C)C)CC(C)C)c12,inactive
6,OCCNc1nc(Nc2ccc(Cl)c(Cl)c2)nc2ccccc12,12.6 µM (active)
7,Nc1ncnc2nnsc12,inactive
8,O=C1OC(C(=O)Nc2cccc(Br)c2)Cc2ccccc21 (configuration not stated),inactive
9,CN(C)c1cccc2ccccc12,inactive
10,O=C1c2ccccc2C(=O)N1c1ccc(S(=O)(=O)N2CCOCC2)c2ccccc12,inactive
11,Cc1cccc(CC(=O)N2CC(=O)Nc3ccc(F)cc3C2c2ccccc2)c1 (configuration not stated),inactive
12,COc1cc(/C=C/C(=O)O)cc(S(=O)(=O)Nc2ccccc2SC)c1OC,inactive
13,COc1cccc(CN(C)CC(O)COC(c2ccccc2)c2ccccc2C)c1 (configuration not stated),inactive
14,CCCOc1cccc(C(=O)Nc2cccc(NC(=O)c3ccc(C(C)(C)C)cc3)c2)c1,inactive
15,C/C=C/NNC(=O)Cc1ccc(OC)cc1,inactive
16,c1ccc2[nH]c(-c3nc4ccccc4[nH]3)nc2c1,10 µM (active)
17,Cc1nc2nc(SCC(=O)NC3CCC(C)CC3)nn2c(C)c1Cc1ccccc1Cl (configuration not stated),inactive
18,CCc1nnc(NS(=O)(=O)c2ccc(NC(=S)NC(=O)/C=C/c3cccs3)cc2)s1,inactive
19,Cc1ccc(OCC(=O)OCc2cc(=O)n3nc(C4CC4)sc3n2)cc1,inactive
20,O=C(CSc1nc(=O)[nH]c2c1CCCC2)Nc1cc(C(F)(F)F)ccc1Cl,inactive
21,CN1C(=O)c2[nH]nc(-c3ccc(F)cc3)c2C1c1ccccn1 (configuration not stated),inactive
22,O=C(Oc1ccc(-c2nc(-c3ccccn3)no2)cc1)c1ccccc1,5.01 µM (active)
23,Cc1ccc(Cn2c(CCCNC(=O)C3CCCCC3)nc3ccccc32)cc1,inactive
24,COc1ccc(CNC(=O)C(Cc2ccccc2)n2cccc2)cc1 (configuration not stated),inactive
25,Cc1cccc(CSc2nc3ccncc3n2Cc2ccc(C(=O)O)cc2)c1,inactive

row,SMILES,Potency
1,Cc1c(C)n(Cc2ccc(Cl)cc2)c2ccc(C(=O)N3CCN(c4ccccc4F)CC3)cc12,inactive
2,CCC(C)c1ccc2oc(-c3ccc(NC(=O)c4cc5ccccc5o4)cc3)nc2c1 (configuration not stated),inactive
3,Nc1ccccc1N,inactive
4,COc1ccccc1NC(=O)C1=C(C)Nc2ncnn2C1c1sccc1C (configuration not stated),inactive
5,CSc1ccccc1-c1nnc(NC(=O)c2ccc3c(c2)OCCO3)o1,inactive
6,Cn1nnnc1SCc1cc(=O)[nH]c2ccccc12,inactive
7,Cc1cccc(NC(=O)Cn2c(=O)n(CCC(C)C)c(=O)c3cccnc32)c1,inactive
8,CCn1c(SCC(=O)Nc2nc(C)cs2)nnc1C(C)NC(=O)c1ccccc1 (configuration not stated),inactive
9,CC(C)(C)OC(=O)N(Cc1ccco1)S(=O)(=O)c1ccccc1Br,inactive
10,Nc1ncc(S(=O)(=O)Nc2ccc(OC(F)(F)F)cc2)cn1,inactive
11,CSc1ccc(CCNC(=O)c2cc(C)nc3c2c(C)nn3-c2cccc(F)c2)cc1,inactive
12,CCn1c(CC(=O)Nc2ccc(C)cc2)nnc1SCC(=O)Nc1nc(C)cs1,inactive
13,COc1cc(/C=C/c2ccc(/C=C/c3cc(OC)c(OC)c(OC)c3)cc2)cc(OC)c1OC,inactive
14,CCOC(=O)Nc1ccc2c(c1)N(C(=O)CCCl)c1ccccc1[S@]2=O,12.6 µM (active)
15,CN(Cc1ccccc1)c1ccc(/C=C/c2ccnc3ccccc23)cc1,inactive
16,Cc1cccc(C)c1-n1ncc(C(=O)NCCCN2CCCCC2)c1C1CCN(C(=O)OC(C)(C)C)CC1,inactive
17,Oc1c(C(c2ccc(F)cc2)N2CCN(Cc3ccccc3)CC2)sc2nc(-c3ccco3)nn12 (configuration not stated),inactive
18,COc1cccc(CNc2nccn(-c3ccc(OC)c(OC)c3)c2=O)c1,inactive
19,Cc1ccc(CS(=O)(=O)c2ncc(Cl)c(C(=O)Nc3nnc(C)s3)n2)cc1,15.8 µM (active)
20,COc1ccc(Cn2c(C(=O)O)c(CNCCc3cccs3)c3ccc(OC)cc32)cc1,inactive
21,COc1cc(/C=N/O)cc(Br)c1OS(=O)(=O)c1ccc(C)cc1,12.6 µM (active)
22,Cc1ccc(C)c(Cn2c(=O)n(CCC(=O)NCc3ccc4c(c3)OCO4)c(=O)c3sccc32)c1,inactive
23,CC1=C(C(=O)OCC2CCCCC2)C(c2c(F)cccc2Cl)CC(=O)N1 (configuration not stated),inactive
24,Cc1ccccc1CN1CCC(CNC(=O)c2c(C)oc3ncnc(N4CCCCC4)c23)CC1,inactive
25,Cc1nnnn1/C(=C\c1ccccc1)C(=O)OCC(=O)N1CC2(C)CC1CC(C)(C)C2 (configuration not stated),7.94 µM (active)

row,SMILES,Potency
1,CN(C)c1ccc(/C=c2\[nH]c(=O)/c(=C/c3ccc(N(C)C)cc3)[nH]c2=O)cc1,inactive
2,CC(C)c1ccc2oc(-c3cc(NC(=O)c4cccs4)ccc3Cl)nc2c1,inactive
3,Cc1cc(NS(=O)(=O)c2ccc3oc(=O)c4ncn(C)c4c3c2)ccc1Br,11.2 µM (active)
4,COc1cc2nc(C#Cc3nc4cc(OC)c(OC)cc4[nH]3)[nH]c2cc1OC,inactive
5,Cc1cccc(OCC(O)CN2CCN(CCN3C(=O)c4cccc5cccc(c45)C3=O)CC2)c1C (configuration not stated),12.6 µM (active)
6,CCCCC(=O)N(C)c1c(CC)nc2c(OCc3ccc(Cl)cc3Cl)cccn12,12.6 µM (active)
7,O=C(/C(=C/c1cccc(Cl)c1)c1nc2ccccc2[nH]1)c1ccccc1,2.82 µM (active)
8,COc1ccccc1-c1nnc(SCC(N)=O)o1,inactive
9,O=C(C[C@H]1C/C=C\C[C@@H](NC(=O)OCC2c3ccccc3-c3ccccc32)C(=O)O[C@@H](c2ccccc2)CNC1=O)N[C@H](CO)Cc1ccccc1,12.6 µM (active)
10,O=C(NCc1ccc(Cl)cc1)c1ccc2c(c1)nnn2C1CCCC1,inactive
11,CC1CCN(S(=O)(=O)c2ccc3c(ccn3CCC(=O)NCc3ccc(N(C)C)cc3)c2)CC1,inactive
12,Nc1ccc(/C=C/c2ccnc3ccccc23)c([N+](=O)[O-])c1,inactive
13,O=C(/C=C/c1cn(CC(O)CN2CCc3ccccc32)c2ccccc12)c1ccc(Br)cc1 (configuration not stated),inactive
14,COc1ccc(CCC(=O)NCCc2csc(-c3ccc(Cl)cc3)n2)cc1,inactive
15,Cc1nnc(N2CCC(C(=O)Nc3ccc(F)cc3)CC2)c2nn(-c3ccc(Cl)cc3)c(C)c12,11.2 µM (active)
16,c1ccc2cc3c(NCCN4CCOCC4)ccnc3cc2c1,3.55 µM (active)
17,CCCN(CCC)CCNC(=O)Cn1cnc2sc(C)c(S(=O)(=O)N3CCC(C)CC3)c2c1=O,inactive
18,CCCOc1ccc(NC(=O)CC2C(=O)N(c3ccccc3)C(=O)N2Cc2ccco2)cc1 (configuration not stated),inactive
19,CCCN(CCC)CCCNC(=O)Cn1ncc2c3ccccc3n(Cc3ccccc3)c2c1=O,inactive
20,Cc1ccc(Nc2ccccc2N)cc1,inactive
21,CCc1ccc(NC(=O)C2CCCN2S(=O)(=O)c2ccc3nc(-c4ccccc4)[nH]c3c2)cc1 (configuration not stated),inactive
22,Cc1ccc(C(NC(=O)C2CCN(CCOc3ccc(Cl)cc3Cl)CC2)c2ccccn2)cc1 (configuration not stated),20 µM (active)
